Each compound was assayed against Focal adhesion kinase 1 (Homo sapiens) (UniProt Q05397) (assay: PTK2 protein binding on printed compound slides – biochemical, small-molecule microarray, 635/667 nm fluorescence, BSA, DTT, primary screen (AID 1130;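 further: composite of spot emission at 667 nm and signal to noise over triplicate slides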)). Settings: 635 nm fluorescence, higher = more signal.
Sequence of Focal adhesion kinase 1 (Homo sapiens) (Q05397 whole entry, looked up): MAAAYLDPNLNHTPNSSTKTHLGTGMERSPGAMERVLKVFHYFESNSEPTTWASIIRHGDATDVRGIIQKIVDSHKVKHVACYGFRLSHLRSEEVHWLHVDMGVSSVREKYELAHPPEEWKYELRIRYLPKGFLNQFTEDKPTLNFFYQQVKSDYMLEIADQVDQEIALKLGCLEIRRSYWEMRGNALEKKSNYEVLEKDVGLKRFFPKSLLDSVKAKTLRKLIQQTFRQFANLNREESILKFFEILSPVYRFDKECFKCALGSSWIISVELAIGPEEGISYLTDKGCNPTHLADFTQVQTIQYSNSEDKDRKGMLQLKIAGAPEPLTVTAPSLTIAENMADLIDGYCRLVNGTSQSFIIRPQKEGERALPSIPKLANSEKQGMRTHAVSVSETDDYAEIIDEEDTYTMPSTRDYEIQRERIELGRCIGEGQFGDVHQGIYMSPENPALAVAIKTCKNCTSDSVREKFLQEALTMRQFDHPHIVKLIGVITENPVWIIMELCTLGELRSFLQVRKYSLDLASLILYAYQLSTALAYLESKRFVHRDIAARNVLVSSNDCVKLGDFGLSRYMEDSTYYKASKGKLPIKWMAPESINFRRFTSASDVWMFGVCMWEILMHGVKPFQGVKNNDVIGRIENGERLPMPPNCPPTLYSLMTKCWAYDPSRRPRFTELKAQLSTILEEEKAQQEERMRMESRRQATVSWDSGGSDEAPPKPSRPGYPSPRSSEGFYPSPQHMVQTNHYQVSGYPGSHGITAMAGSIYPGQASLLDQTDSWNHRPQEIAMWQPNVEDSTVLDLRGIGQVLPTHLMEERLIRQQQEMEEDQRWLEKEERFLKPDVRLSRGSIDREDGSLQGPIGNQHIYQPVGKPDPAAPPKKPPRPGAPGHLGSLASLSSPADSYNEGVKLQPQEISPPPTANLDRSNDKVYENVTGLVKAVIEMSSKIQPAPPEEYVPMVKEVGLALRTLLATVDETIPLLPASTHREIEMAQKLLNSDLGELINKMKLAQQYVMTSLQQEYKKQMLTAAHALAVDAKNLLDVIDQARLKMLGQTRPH

Structure (SMILES)	composite z-score
C=CCN1C(=O)[C@]2(O[C@H](CCO)[C@@H]([Si](C)(C)c3ccc(OC)cc3)[C@@H]2C)c2cc(N3C(=O)c4cccc5cccc3c45)ccc21	1.05
C=CCN1C(=O)[C@]2(O[C@H](CCO)[C@@H]([Si](C)(C)c3ccc(OC)cc3)[C@@H]2C)c2cc(N3CCCCC3=O)ccc21	0.162
CN1C(=O)C2C=CC(C(O)c3ccc(-c4ccccc4)s3)N(N(c3ccccc3)c3ccccc3)C2C1=O (configuration not stated)	0.162
COc1cc(OC)c(C(O)C2C=CC3C(=O)NC(=O)C3N2Nc2ccc(Cl)cc2Cl)cc1Br (configuration not stated)	0.859
CCOC(=O)C[C@H]1[C@H](OC(=O)c2cc3ccccc3oc2=O)[C@@H](NC(=O)Cc2ccc(OC)cc2)c2cc(OCCCO)ccc2N1C(=O)c1ccccc1	-0.0962
COc1ccc(C(O)C2C=CC3C(=O)N(c4ccccc4)C(=O)C3N2Nc2ccccc2F)cc1OCc1ccccc1 (configuration not stated)	1.37
CN1C(=O)C2C=CC(C(O)Cc3ccccc3)N(Nc3ccccc3)C2C1=O (configuration not stated)	0.385
O=C1O[C@H](c2ccccc2)[C@H](c2ccccc2)N2[C@H]1[C@@H](C(=O)Nc1nc3ccccc3s1)[C@]1(C(=O)Nc3ccc(C#CC4(O)CCCCCC4)cc31)[C@H]2c1ccc(OCCO)cc1	0.429
C[N+](C)(C)CCCC[C@@H]1NC(=O)[C@@H]2C[C@H](C(=O)NCCCCCN)[C@H](c3cccc(OCCO)c3)N2C1=O	0.103
CCCCCCC#C[Si](O[C@H](c1ccccc1)c1cn([C@H](CO)Cc2ccccc2)nn1)(C(C)C)C(C)C	-0.074
COC(=O)[C@@]1(Cc2ccc(F)cc2)[C@@H]2[C@@H](CC(=O)[C@H]2CC(=O)C(=O)N(C)C)CN1C(=O)c1ccccc1	0.138
C#CCN(CC=C(C)C)[C@H](CO)c1ccccc1	-0.122
CCc1oc(CC[C@@H](CO)NC(=O)NCCn2cc(C3(O)CCCCC3)nn2)c(C(=O)OC)c1C(=O)OC	-0.353
C#CCN(Cc1ccccc1Br)C(/C=C/c1ccccc1)CO (configuration not stated)	-0.102
C#CCNC(=O)[C@H](Cc1ccccc1)NC(=O)CCC(=O)O	-0.318
C[C@@]1([C@@H](NC(=O)c2ccccc2)c2ccc(-c3ccccc3)cc2)C[C@H]1C1CCCCC1	0.327
CC(C)C(=C=CC[C@@H](O)c1ccccc1OCCO)CCO	0.306
O=C(c1ccccc1)N1Cc2ccccc2[C@@H]2OC(c3ccc(OCCCO)cc3)=N[C@]2(Cc2ccccc2)C1=O	0.319
CC(C)C(CO)N1C(=O)[C@@H]2[C@H]3C(=O)OCC=C[C@H]3OC23C=CCN(C(C)C)C(=O)[C@@H]13 (some centres not stated)	0.0732
CN(C)C(=O)[C@@]1(Cc2ccccc2)N=C(c2ccc(OCCCO)cc2)O[C@H]1c1ccccc1N=[N+]=[N-]	0.978
C=C/C=C/[C@H]1C(=C)CN([C@@H](Cc2ccccc2)C(=O)OC)[C@@H]1[C@H](O)Cc1ccccc1	-0.526
COCCOC(=O)N1C(=O)[C@@]2(c3cc(C#CC4(O)CCCCCC4)ccc31)[C@H](c1ccc(O)cc1)N1[C@H](c3ccccc3)[C@H](c3ccccc3)OC(=O)[C@H]1[C@@H]2C(=O)Nc1nc2ccccc2s1	0.482
Cc1ccc(S[C@]2(C(=O)NC(C)C)CC(=O)N(Cc3ccccc3Cl)[C@@H]2c2ccc(CO)cc2I)cc1	-0.0745
COc1ccc(CCNC(=O)[C@@]2(Sc3ccc(C)cc3)CC(=O)N(C3CCCCC3)[C@@H]2c2ccc(CO)cc2I)cc1	0.28
COCCOC(=O)N1C(=O)[C@@]2(c3cc(C#Cc4ccc(OC)cc4)ccc31)[C@H](c1ccccc1OCCO)N1[C@H](c3ccccc3)[C@H](c3ccccc3)OC(=O)[C@H]1[C@@H]2C(=O)N1CCN(c2ncccn2)CC1	0.863
NC(=O)[C@@H]1[C@H]2C(=O)O[C@H](c3ccccc3)[C@H](c3ccccc3)N2[C@H](c2ccc(O)cc2)[C@@]12C(=O)Nc1ccc(C#CC3(O)CCCCCC3)cc12	-0.205
CC(=O)N1Cc2ccccc2C[C@@]2(COC(c3ccc(OCCCO)cc3)=N2)C1=O	0.994
